Sampled rows, rich in hits. Any-hit rate of the full collection: about 3.8%.
HepG2 tox-1: qHTS for Inhibitors of TGF-b: Cytotox Counterscreen; HepG2 CAGA-GFP viability, ATP luminescence, 18 h; Potency, µM (doses to about 46.1 µM), actives largely listed as cytotoxic; 410,000 compounds, 0.76% hits; AID 588856, 2011
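CellTiter-Glo luminescence gave cytotoxicity after 18 hours at 37 degrees C. The cells were HepG2 CAGA-GFP in 1% FBS DMEM, stimulated with 500 pg/mL TGF-beta after compound addition. %Activity was normalised to no-cell wells (complete cell-killing) and DMSO (no toxicity), and curves were fitted and classified.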
HT1080-NT tox: qHTS for induction of synthetic lethality in tumor cells producing 2HG: qHTS for the HT-1080-NT fibrosarcoma cell line; HT-1080-NT fibrosarcoma viability, CellTiter-Glo ATP luminescence, 48 h; Potency, µM (doses to about 46.1 µM), hits mostly cytotoxic; 360,000 compounds, 1.6% hits; AID 686970, 2013;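 also: NT is the 2HG producing partner of a matched IDH1 knockdown line; nearly all actives have a fitted effect of over 55% in size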
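HT-1080-NT fibrosarcoma cells (2HG-overproducing), 750 cells/well in RPMI with 5% FBS, dosed after 2 h and incubated 48 h at 37C. CellTiter-Glo luminescence normalized to DMSO and no-cell wells; concentration-response curves fitted and classed.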
TGFb SMAD3 inh: qHTS for Inhibitors of TGF-b; HepG2 CAGA-GFP TGF-b/SMAD3 reporter, GFP fluorescence, 18 h; TGF-beta stimulated, 500 pg/mL final; Potency, µM (doses to about 46.1 µM), most hits filed as inhibitors; 410,000 compounds, 1.2% hits; also: nearly all actives have a fitted effect of over 65% in size
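HEPG2 CAGA-GFP cells (1000/well, DMEM with 1% FBS) were pre-incubated 2 h at 37 degrees C, given compound by pin tool, then stimulated with TGF-beta at 500 pg/mL final for 18 h before per-cell GFP fluorescence imaging.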
ATXN2 expr inh: Primary qHTS for Inhibitors of ATXN expression; HEK-293 ATXN2-luciferase reporter, luminescence, 24 h; Potency, µM (series often up to 57 µM), actives largely listed as inhibitors; 360,000 compounds, 0.72% hits; also: nearly all actives have a fitted effect of over 55% in size
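ATXN2-luciferase reporter cells (luciferase flanked by upstream and downstream ATXN2 gene portions) were treated 24 h at 37 °C with compounds at up to 57 uM. SteadyGlo luminescence gave expression; GF-AFC fluorescence gave viability.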
HT1080 IDH1KD tx: qHTS for induction of synthetic lethality in tumor cells producing 2HG: qHTS for the HT-1080-IDH1KD cell line | HT-1080 IDH1 knockdown viability, ATP luminescence, 48 h | 360,000 compounds, 2% hits | Potency, µM (doses to about 46.1 µM), hits mostly cytotoxic | AID 686971, 2013
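Cytotoxicity counter-line: IDH1KD HT-1080, 48 h, CellTiter-Glo. Curves classed by r2, magnitude and activity.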
S2 tox: Viability Counterscreen for Primary qHTS for Inhibitors of ATXN expression; S2 cells (HEK-293 line with an ATXN2-luciferase reporter) viability, CellTiter-Fluor protease fluorescence, 24 h; Potency, µM (titrated, usually from 56.7 µM), most hits filed as cytotoxic; 400,000 compounds, 0.49% hits; also: nearly all actives have a fitted effect of over 40% in size
TGFb confirm: qHTS for Inhibitors of TGF-b: Confirmation of Cherry Picks | shares compounds with TGFb SMAD3 inh | HepG2 CAGA-GFP TGF-b reporter, GFP fluorescence, 18 h; cells stimulated with TGF-beta, 500 pg/mL | Potency, µM (top dose mostly 46.1 µM), usual class: inhibitors | 1,600 compounds, 63% hits | AID 720534, 2013; also: nearly all actives have a fitted effect of over 65% in size
HepG2 tox-2: qHTS for Inhibitors of TGF-b: Cytotox Counterscreen for Cherry Picks; HepG2 CAGA-GFP viability, ATP luminescence, 18 h; cells stimulated with TGF-beta, 500 pg/mL; Potency, µM (top dose mostly 46.1 µM), usual class: inhibitors; shares compounds with TGFb SMAD3 inh; 1,600 compounds, 27% hits; also: nearly all actives have a fitted effect of over 70% in size
TGFb CCL64 inh: qHTS for Inhibitors of TGF-b: CCL64 Cells Orthogonal Assay for Cherry Picks | CCL64 CAGA-GFP reporter, TGF-b stimulated, GFP fluorescence, 18 h | Potency, µM (top dose mostly 46.1 µM), most hits filed as inhibitors | 1,600 compounds, 41% hits | AID 720536, 2013 | shares compounds with TGFb SMAD3 inh; also: nearly all actives have a fitted effect of over 65% in size
TGFb COP inh: qHTS for Inhibitors of TGF-b: Hit Validation in HepG2 Cells using COP promoter. Potency, µM (doses to about 46.1 µM), most hits filed as inhibitors. shares compounds with TGFb SMAD3 inh. 1,600 compounds, 3% hits. HepG2 COP-GFP TGF-b reporter, GFP fluorescence, 18 h; cells stimulated by added recombinant TGF-beta. AID 720537, 2013; also: nearly all actives have a fitted effect of over 70% in size
Of the large screens only hits and unclear results are named; the others gave an inactive call (follow-up assays come after a bar, where shown). Calls follow the shape of the dose curve; as a rule, active = well fitted curve in the direction sought with a large enough effect; inconclusive = small, poorly fitted or top-dose-only effect, or another doubt; inactive = no such curve, though single readings can be large; an effect the other way counts as inactive or inconclusive.

COc1ccc(-c2nc3ccc(Br)cn3c2Cc2cccc(Cl)c2)cc1OC	HT1080-NT tox inconclusive, TGFb SMAD3 inh 13µM, HT1080 IDH1KD tx inconclusive, S2 tox inconclusive | TGFb confirm 18µM | HepG2 tox-2 inconclusive | TGFb CCL64 inh inconclusive | TGFb COP inh inactive
CC1(Cc2cccc(C(F)(F)F)c2)C(=O)Nc2ccc(-c3ccc(F)c(Cl)c3)cc21 (configuration not stated)	HepG2 tox-1 10µM, HT1080-NT tox inconclusive, TGFb SMAD3 inh 10µM, ATXN2 expr inh inconclusive, HT1080 IDH1KD tx inconclusive (no result: S2 tox) | TGFb confirm inconclusive | HepG2 tox-2 18µM | TGFb CCL64 inh inconclusive | TGFb COP inh inactive
COc1ccc(Cc2c(-c3cccc(Br)c3)nc3ccc(Br)cn23)c(C)c1	TGFb SMAD3 inh inconclusive | TGFb confirm inconclusive | HepG2 tox-2 inconclusive | TGFb CCL64 inh inconclusive | TGFb COP inh inactive
CCC(Sc1nnc2c(n1)[nH]c1ccccc12)C(=O)Nc1nnc(C(C)C)s1 (configuration not stated)	none (no result: HT1080-NT tox, HT1080 IDH1KD tx)
O=Cc1cn(CC(=O)Nc2ccc3c(c2)OCO3)c2ccccc12	TGFb SMAD3 inh 7.1µM, S2 tox inconclusive | TGFb confirm 8.2µM | HepG2 tox-2 3.3µM | TGFb CCL64 inh inactive | TGFb COP inh inactive
Cc1cccc(C(=O)Nc2nnc(S(=O)(=O)N3CCC(C)CC3)s2)c1	TGFb SMAD3 inh inconclusive
O=C(Nc1cc(Sc2ccccn2)cc([N+](=O)[O-])c1)c1ccc(Cl)cc1	HT1080-NT tox inconclusive, TGFb SMAD3 inh 14µM, HT1080 IDH1KD tx inconclusive | TGFb confirm 12µM | HepG2 tox-2 inactive | TGFb CCL64 inh 10µM | TGFb COP inh inactive
CC1=CC(C)(C)N(C(=O)CN2C(=O)c3ccccc3C2=O)c2ccccc21	none
O=C(CSc1nc(N2CCCCC2)nc(N2CCCCC2)n1)N1CCN(c2ccccc2)CC1	TGFb SMAD3 inh 6.3µM | TGFb confirm 16µM | HepG2 tox-2 inactive | TGFb CCL64 inh inconclusive | TGFb COP inh inactive
NC1=NC[C@H](Cc2ccc(O)cc2)N1CCc1cc(C(F)(F)F)cc(C(F)(F)F)c1	TGFb SMAD3 inh 1.1µM | TGFb confirm inactive | HepG2 tox-2 inactive | TGFb CCL64 inh inactive | TGFb COP inh inactive
COc1cc2c(c(Br)c1N)-c1cc(Br)c(N)cc1C2=O	HT1080-NT tox inconclusive, TGFb SMAD3 inh inconclusive, HT1080 IDH1KD tx inconclusive (no result: ATXN2 expr inh) | TGFb confirm 0.58µM | HepG2 tox-2 0.58µM | TGFb CCL64 inh inactive | TGFb COP inh inactive
Cc1ccc(NC(=S)/N=C(\N)Nc2nc(C)c3cc(C)ccc3n2)c(C)c1	TGFb SMAD3 inh 10µM, HT1080 IDH1KD tx inconclusive | TGFb confirm 4.6µM | HepG2 tox-2 inactive | TGFb CCL64 inh inconclusive | TGFb COP inh inactive
O=C(CSc1nc(=O)n(Cc2ccco2)c2c1CCC2)NCc1ccc(F)cc1	S2 tox inconclusive (no result: HT1080-NT tox, HT1080 IDH1KD tx)
Cc1ccc2c(c1)nnn2C1CCN(CC(=O)Nc2ccccc2N2CCOCC2)CC1	HT1080-NT tox inconclusive, TGFb SMAD3 inh 10µM, HT1080 IDH1KD tx inconclusive, S2 tox inconclusive | TGFb confirm inconclusive | HepG2 tox-2 inconclusive | TGFb CCL64 inh inconclusive | TGFb COP inh inactive
CCOc1ccccc1NC(=O)Cn1c(=O)n(CCCC(=O)NCCOC)c(=O)c2cc(OC)c(OC)cc21	none (no result: HT1080-NT tox, HT1080 IDH1KD tx)
CCOC(=O)c1c(C)[nH]c(C(C)=O)c1C	none
O=C(N/N=C/c1cn(Cc2ccccc2)c2ccccc12)c1ccncc1	TGFb SMAD3 inh inconclusive (no result: S2 tox) | TGFb confirm 1.2µM | HepG2 tox-2 2.3µM | TGFb CCL64 inh inactive | TGFb COP inh inactive
CCN(CC(O)Cn1c2ccccc2c2ccccc21)S(=O)(=O)c1ccc(C)cc1 (configuration not stated)	TGFb SMAD3 inh 10µM | TGFb confirm 21µM | HepG2 tox-2 inconclusive | TGFb CCL64 inh inconclusive | TGFb COP inh inactive
Cc1cc(C)cc(NC(=O)C(=O)NCC(c2cccnc2)N2CCN(c3ccccc3)CC2)c1 (configuration not stated)	none (no result: HT1080-NT tox, HT1080 IDH1KD tx)
Cc1ccc(C(=O)N2CCc3cc(CNS(=O)(=O)c4cccs4)ccc32)cc1	none (no result: HT1080-NT tox, ATXN2 expr inh, HT1080 IDH1KD tx, S2 tox)
COc1ccc(/C(C)=N/Nc2nc3ccccc3nc2C)cc1	HT1080-NT tox inconclusive, TGFb SMAD3 inh 7.9µM, HT1080 IDH1KD tx inconclusive | TGFb confirm inconclusive | HepG2 tox-2 inactive | TGFb CCL64 inh inactive | TGFb COP inh inactive
COc1ccc(/C=C2/CCC(CN3CCOCC3)C2=O)cc1 (configuration not stated)	HepG2 tox-1 11µM, HT1080-NT tox inconclusive, TGFb SMAD3 inh 5µM, ATXN2 expr inh 6.7µM, HT1080 IDH1KD tx 6.5µM, S2 tox inconclusive | TGFb confirm 4.6µM | HepG2 tox-2 3.7µM | TGFb CCL64 inh 4.6µM | TGFb COP inh 16µM
CCOC(=O)N/N=C/c1cn(Cc2ccc(Cl)cc2)c2ccccc12	TGFb SMAD3 inh 13µM | TGFb confirm 4.1µM | HepG2 tox-2 2.6µM | TGFb CCL64 inh inactive | TGFb COP inh inactive
COC(=O)C1CCCCN1Cc1ccc2c(c1)CN(C(=O)c1ccc(C)s1)CCO2 (configuration not stated)	none (no result: HepG2 tox-1, HT1080-NT tox, TGFb SMAD3 inh, ATXN2 expr inh, HT1080 IDH1KD tx)
CCOC(=O)N1CCN(C(=O)COc2cccc3c2CCN(Cc2ccccc2C)C3=O)CC1	none

Screening data as filed in PubChem BioAssay.
